Assay outcomes deposited in PubChem by University of Kansas High Throughput Screening Laboratory.
A selection: hits, their analogues and other compounds. The true share with any hit is near 3.6%.
Pf apPOL inh: Pf-apPOL inhibitors, biochemical, fluorescence | Plasmodium falciparum apicoplast DNA polymerase (apPOL) | Recombinant Pf-apPOL, molecular beacon fluorescence, 1.5 h | inhibition, % at 10 µM | 210,000 tested, 0.25% active | AID 1794808, 2022
mHTT-CaM PPI inh: mutant huntingtin-calmodulin interaction inhibitors – biochemical, AlphaScreen, primary screen; P42858; AlphaScreen His-mHTT/GST-CaM binding, luminescence; inhibition, % at 15 µM; 190,000 tested, 3.6% active;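 further: 0% = both proteins with DMSO and 100% = one protein alone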
Target sequence (P42858 whole entry, looked up, stated change not applied): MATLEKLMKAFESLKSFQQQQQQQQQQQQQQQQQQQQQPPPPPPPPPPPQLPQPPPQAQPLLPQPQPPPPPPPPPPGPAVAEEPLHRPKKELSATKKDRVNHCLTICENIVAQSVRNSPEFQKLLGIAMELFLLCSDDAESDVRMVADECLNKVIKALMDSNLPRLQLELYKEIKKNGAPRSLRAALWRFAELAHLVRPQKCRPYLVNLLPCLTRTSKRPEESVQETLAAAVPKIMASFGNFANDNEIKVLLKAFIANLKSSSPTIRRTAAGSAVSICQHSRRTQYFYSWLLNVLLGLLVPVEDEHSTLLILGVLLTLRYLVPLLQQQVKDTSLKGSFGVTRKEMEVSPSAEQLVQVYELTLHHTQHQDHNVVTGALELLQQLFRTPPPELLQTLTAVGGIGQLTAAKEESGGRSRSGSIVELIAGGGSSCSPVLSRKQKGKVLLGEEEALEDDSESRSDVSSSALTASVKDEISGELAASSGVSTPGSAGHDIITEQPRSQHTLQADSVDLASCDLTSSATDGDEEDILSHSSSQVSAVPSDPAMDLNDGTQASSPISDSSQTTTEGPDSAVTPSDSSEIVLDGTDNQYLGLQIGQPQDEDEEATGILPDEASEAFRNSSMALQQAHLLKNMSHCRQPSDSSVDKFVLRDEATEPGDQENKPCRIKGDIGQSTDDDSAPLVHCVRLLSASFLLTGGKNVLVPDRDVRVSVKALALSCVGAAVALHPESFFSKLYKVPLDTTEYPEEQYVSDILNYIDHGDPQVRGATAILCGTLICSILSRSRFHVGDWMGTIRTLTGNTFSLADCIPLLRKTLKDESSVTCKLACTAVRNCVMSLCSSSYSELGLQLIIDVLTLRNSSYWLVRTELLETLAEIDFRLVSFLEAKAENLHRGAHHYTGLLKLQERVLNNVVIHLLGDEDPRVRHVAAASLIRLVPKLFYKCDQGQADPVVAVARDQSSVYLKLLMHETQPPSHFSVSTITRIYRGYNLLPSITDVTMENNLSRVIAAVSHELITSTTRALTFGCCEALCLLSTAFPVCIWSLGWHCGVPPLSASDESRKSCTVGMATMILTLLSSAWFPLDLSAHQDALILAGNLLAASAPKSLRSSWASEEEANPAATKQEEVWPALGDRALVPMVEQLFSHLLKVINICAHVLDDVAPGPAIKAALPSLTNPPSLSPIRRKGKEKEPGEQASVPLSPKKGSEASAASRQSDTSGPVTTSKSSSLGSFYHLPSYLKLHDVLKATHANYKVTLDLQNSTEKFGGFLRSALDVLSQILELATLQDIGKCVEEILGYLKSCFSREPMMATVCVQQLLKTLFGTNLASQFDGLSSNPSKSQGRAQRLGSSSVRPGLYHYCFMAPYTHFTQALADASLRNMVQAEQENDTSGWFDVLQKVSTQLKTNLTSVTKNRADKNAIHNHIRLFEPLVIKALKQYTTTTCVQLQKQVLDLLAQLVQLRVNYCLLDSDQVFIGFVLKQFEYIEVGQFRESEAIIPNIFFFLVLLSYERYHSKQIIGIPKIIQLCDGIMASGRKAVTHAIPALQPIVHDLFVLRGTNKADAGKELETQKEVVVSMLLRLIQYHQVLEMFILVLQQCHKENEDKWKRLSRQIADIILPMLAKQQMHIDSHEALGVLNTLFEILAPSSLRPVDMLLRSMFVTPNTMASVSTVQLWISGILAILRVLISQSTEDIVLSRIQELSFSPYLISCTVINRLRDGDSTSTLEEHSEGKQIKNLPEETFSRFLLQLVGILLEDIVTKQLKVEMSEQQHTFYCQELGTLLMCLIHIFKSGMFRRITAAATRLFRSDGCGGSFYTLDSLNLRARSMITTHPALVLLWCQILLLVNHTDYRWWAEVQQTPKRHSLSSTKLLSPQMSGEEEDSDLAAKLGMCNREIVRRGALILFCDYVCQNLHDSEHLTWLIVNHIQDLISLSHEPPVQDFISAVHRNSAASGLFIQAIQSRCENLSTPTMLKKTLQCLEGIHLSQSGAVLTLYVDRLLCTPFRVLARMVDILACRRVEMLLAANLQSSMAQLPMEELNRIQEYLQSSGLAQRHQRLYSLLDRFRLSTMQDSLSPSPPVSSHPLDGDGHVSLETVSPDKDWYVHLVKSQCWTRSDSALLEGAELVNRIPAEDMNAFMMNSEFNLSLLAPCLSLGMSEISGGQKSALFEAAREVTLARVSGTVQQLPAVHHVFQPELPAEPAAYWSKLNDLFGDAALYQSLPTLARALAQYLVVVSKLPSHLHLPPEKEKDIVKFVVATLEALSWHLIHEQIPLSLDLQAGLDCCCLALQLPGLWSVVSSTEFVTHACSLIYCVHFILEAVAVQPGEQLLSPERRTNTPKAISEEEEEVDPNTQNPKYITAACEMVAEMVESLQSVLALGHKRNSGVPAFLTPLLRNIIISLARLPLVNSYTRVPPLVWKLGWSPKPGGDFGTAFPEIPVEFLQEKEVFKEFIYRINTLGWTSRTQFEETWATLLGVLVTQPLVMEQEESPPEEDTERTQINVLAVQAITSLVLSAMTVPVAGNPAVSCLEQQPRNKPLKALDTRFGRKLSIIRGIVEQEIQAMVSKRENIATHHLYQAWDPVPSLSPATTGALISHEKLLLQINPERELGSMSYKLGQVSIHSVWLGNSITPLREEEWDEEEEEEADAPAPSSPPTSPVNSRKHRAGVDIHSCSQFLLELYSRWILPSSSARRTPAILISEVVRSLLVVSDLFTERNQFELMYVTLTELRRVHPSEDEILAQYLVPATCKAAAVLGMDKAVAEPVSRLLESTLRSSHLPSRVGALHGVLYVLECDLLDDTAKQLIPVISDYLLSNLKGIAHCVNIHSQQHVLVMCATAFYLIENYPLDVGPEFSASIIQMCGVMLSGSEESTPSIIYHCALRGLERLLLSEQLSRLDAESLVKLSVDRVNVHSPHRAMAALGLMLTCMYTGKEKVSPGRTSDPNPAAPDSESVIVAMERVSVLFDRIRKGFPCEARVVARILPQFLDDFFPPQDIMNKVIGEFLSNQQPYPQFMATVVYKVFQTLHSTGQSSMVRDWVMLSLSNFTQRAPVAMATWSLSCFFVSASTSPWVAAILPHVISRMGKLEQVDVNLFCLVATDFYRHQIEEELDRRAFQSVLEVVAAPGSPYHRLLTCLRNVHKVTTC
An asterisk follows results filed as active. No stated cut-off is given here; in the data, active means inhibition above about 50%; inactive means the rest.

For O=C(CSc1nc2[nH]ncc2c(=O)n1-c1ccc(F)c(Cl)c1)NC1CCCCNC1=O (stereo not given) the results were Pf apPOL inh -2 and mHTT-CaM PPI inh 5.
CC(=O)N1CCN(CC(=O)N2N=C(c3ccc(C)cc3)CC2c2ccc(C)cc2)CC1 (stereo not given) was read as Pf apPOL inh -11 and mHTT-CaM PPI inh 71*.
`Cc1ccc(NC(=O)c2cccnc2N(C)C)cc1` gave Pf apPOL inh -5 and mHTT-CaM PPI inh -3.
Screening O=C(Nc1ccc(F)cc1)c1ccc(I)cc1 returned Pf apPOL inh -1 and mHTT-CaM PPI inh -2.
COc1ccc(OC)c(NC(=O)c2cc3c(n2C)CCN(Cc2ccc(C)cc2)C3)c1 was read as Pf apPOL inh -5 and mHTT-CaM PPI inh 78*.
For CC1(C(=O)NCc2ccccc2)CCCN(S(=O)(=O)c2cccc3nsnc23)C1 (stereo not given) the results were Pf apPOL inh -6 and mHTT-CaM PPI inh 2.
O=C(O)c1c[nH]c2ccc(S(=O)(=O)NCc3ccc(F)cc3)cc2c1=O was read as Pf apPOL inh 0 and mHTT-CaM PPI inh 4.
For CCCCCCN1C[C@H](n2cc(C3CC3)nn2)[C@@H](O)C[C@@H]1c1ccc(OC)cc1 the results were Pf apPOL inh -3 and mHTT-CaM PPI inh 98*.
For O=C1Nc2ccc(Br)cc2/C1=C/c1ccco1 the results were Pf apPOL inh -5 and mHTT-CaM PPI inh 72*.
`O=C(CCCn1c(=O)c2sccc2n(Cc2cccc(Cl)c2)c1=O)NCc1ccco1` gave Pf apPOL inh 0 and mHTT-CaM PPI inh 21.
Screening CCN1CCN(CC(=O)N2N=C(c3ccc(F)cc3)CC2c2cccn2C)CC1 (stereo not given) returned Pf apPOL inh -4 and mHTT-CaM PPI inh 98*.
Cc1ccc(S(=O)(=O)Nc2nc(-c3ccccc3)c(-c3ccccc3)o2)cc1 was read as Pf apPOL inh -6 and mHTT-CaM PPI inh 50*.
`Fc1ccc(CN2CCn3cnnc3C2)cc1F` gave Pf apPOL inh -4 and mHTT-CaM PPI inh 2.
`CCCn1c(C(=O)N(C)Cc2ccccc2)cc2sc(Br)cc21` gave Pf apPOL inh -4 and mHTT-CaM PPI inh 14.
Screening O=C(NCCCN1CCOCC1)C1CCCN(c2ncc(-c3cccc(F)c3)cn2)C1 (stereo not given) returned Pf apPOL inh 2 and mHTT-CaM PPI inh 5.
Screening CN(C1CCCCC1)S(=O)(=O)c1ccc(F)c(C(=O)Nc2cccc(Cl)c2)c1 returned Pf apPOL inh -1 and mHTT-CaM PPI inh -6.
For CCC1=NN(C(=O)c2ccccc2O)C(O)(c2ccc(Br)cc2)C1 (stereo not given) the results were Pf apPOL inh -2 and mHTT-CaM PPI inh 91*.
`CC[C@H]1C(c2cccc(Cl)c2)=NN(c2ccccc2)[C@@H]1CO` gave Pf apPOL inh 0 and mHTT-CaM PPI inh 75*.
For CCOc1ccc(N/C=C/C(=O)c2cccs2)c([N+](=O)[O-])c1 the results were Pf apPOL inh -5 and mHTT-CaM PPI inh 38.
O=C(c1ccco1)N1CCc2nc3cc(-c4ccccc4Cl)[nH]n3c(=O)c2C1 was read as Pf apPOL inh -1 and mHTT-CaM PPI inh 2.
Screening CCc1cccc(NC(=O)c2ccc3c(c2)N(S(C)(=O)=O)CC3)c1 returned Pf apPOL inh -1 and mHTT-CaM PPI inh 6.
For CC1(C)CC(=O)C2=C(C1)N=C1c3ccccc3C(=O)C1C2c1ccc(Br)cc1 (stereo not given) the results were Pf apPOL inh -2 and mHTT-CaM PPI inh 65*.
For N#Cc1c(F)cccc1OCc1ccc(Cl)cc1 the results were Pf apPOL inh -4.
Screening CCNC(=O)C1Cc2ccc(OC)cc2N2CCN(c3ccc(OC)cc3)CC12 (stereo not given) returned Pf apPOL inh -3 and mHTT-CaM PPI inh 17.
Screening Cc1cccc(CN2CCCn3nc(C(=O)NCc4ccccn4)cc3C2=O)c1 returned Pf apPOL inh -4 and mHTT-CaM PPI inh -9.
O=C1CCN(Cc2ccccc2)CCN1[C@H](COc1ccccc1)Cc1ccccc1 was read as Pf apPOL inh -2 and mHTT-CaM PPI inh 86*.
CCc1cc(-c2[nH]ncc2-c2cnn(-c3ccccc3)c2)c(O)cc1O was read as Pf apPOL inh -3 and mHTT-CaM PPI inh 94*.
Screening O=C(Nc1ccc(Nc2cc(-n3cccn3)ncn2)cc1)c1cccs1 returned Pf apPOL inh -15 and mHTT-CaM PPI inh -3.
Screening Cc1[nH]c2ccccc2c1C(C[N+](=O)[O-])c1cc(Cl)c2c(c1)OCO2 (stereo not given) returned Pf apPOL inh 1 and mHTT-CaM PPI inh 62*.
Screening CC1=NS(=O)(=O)c2ccccc2N1Cc1cccc(F)c1 returned Pf apPOL inh -1 and mHTT-CaM PPI inh -2.
Screening CCCc1nc2cccnc2n1C1CCN(C(=O)c2ccc(OC)nc2)C1 (stereo not given) returned Pf apPOL inh -7 and mHTT-CaM PPI inh 7.
For O=C(c1ccc(Cl)c(Cl)c1)N1CCC(=O)N([C@H](COCc2cccc(C(F)(F)F)c2)Cc2ccccc2)CC1 the results were Pf apPOL inh -4 and mHTT-CaM PPI inh 100*.
Cc1ccc2c(ccc3nc(C)ccc32)n1 was read as Pf apPOL inh -2 and mHTT-CaM PPI inh 1.
